# Results from PubChem BioAssay.
# Target: Left-right determination factor 2 (Homo sapiens) (UniProt O00292)
# Assay: small molecules binding LEFTY2 protein – biochemical, small-molecule microarray, 635 nm fluorescence scan, primary screen (AID 1110)
# Conditions: higher = more signal
# Sequence of Left-right determination factor 2 (Homo sapiens) (O00292 whole entry, looked up): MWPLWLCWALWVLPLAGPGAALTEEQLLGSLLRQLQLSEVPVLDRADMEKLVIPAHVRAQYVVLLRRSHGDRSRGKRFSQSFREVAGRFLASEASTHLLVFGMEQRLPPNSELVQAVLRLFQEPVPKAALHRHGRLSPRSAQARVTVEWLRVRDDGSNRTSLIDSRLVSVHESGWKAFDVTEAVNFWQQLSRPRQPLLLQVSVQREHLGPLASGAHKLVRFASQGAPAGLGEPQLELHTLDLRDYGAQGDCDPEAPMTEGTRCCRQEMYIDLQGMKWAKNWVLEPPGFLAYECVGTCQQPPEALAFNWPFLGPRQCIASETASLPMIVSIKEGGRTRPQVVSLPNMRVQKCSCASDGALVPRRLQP
row,Structure (SMILES),composite z-score
1,CO[C@H]1O[C@H](CO)[C@@H](OC(=O)Nc2ccc(C(F)(F)F)cc2)[C@H](OC(=O)Nc2ccccc2-c2ccccc2)[C@@H]1OC(=O)Nc1ccccc1-c1ccccc1,0.523
2,COCCOC(=O)N1C(=O)[C@@]2(c3cc(C#CCC(C(=O)OC)C(=O)OC)ccc31)[C@H](C(N)=O)[C@H]1C(=O)O[C@H](c3ccccc3)[C@H](c3ccccc3)N1[C@@H]2c1ccc(OCCO)cc1,0.705
3,CCCCNC(=O)c1ccc(C#C[Si](C)(C)C)c(OC(C)=O)c1,0.431
4,COCCOC(=O)N1C(=O)[C@@]2(c3cc(C#Cc4ccc(OC)cc4)ccc31)[C@H](C(=O)Nc1nc3ccccc3s1)[C@H]1C(=O)O[C@H](c3ccccc3)[C@H](c3ccccc3)N1[C@@H]2c1ccccc1OCCO,0.615
5,COC(=O)[C@@]1(Cc2ccc(F)cc2)[C@H]2c3cc(C(=O)N4CCCC4)n(CCO)c3C[C@H]2CN1C(=O)c1ccccc1,-0.83
6,CCC[C@@H]1C=C(C(=O)OCC)[C@H](c2ccccc2)N1S(=O)(=O)c1ccc(C)cc1,1.06
7,COCCOC(=O)N1C(=O)[C@@]2(c3ccccc31)[C@H](C(N)=O)[C@H]1C(=O)O[C@H](c3ccccc3)[C@H](c3ccccc3)N1[C@@H]2c1ccc(OCCO)cc1,0.234

# Target: Calmodulin-1 (Homo sapiens) (UniProt P0DP23)
# Assay: small molecules binding calmodulin-1 with EGTA – biochemical, small-molecule microarray, Cy5-labelled CALM1, profiling panel (AID 1111);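 also: labelled calmodulin applied in Tris saline Tween buffer holding calcium plus EGTA and DTT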
# Conditions: Cy5-CALM1 binding fluorescence, higher = more signal
row,Structure (SMILES),composite z-score
1,CC(C)(C)OC(=O)CC[C@]1(C(=O)N2CCOCC2)N=C(c2ccc(OCCCO)cc2)O[C@H]1c1ccccc1CN=[N+]=[N-],1.27
2,CC(c1ccccc1)C(O)C1C=CC2C(=O)N(c3ccccc3)C(=O)C2N1Nc1ccc(C#N)cc1 (configuration not stated),1.52
3,COc1ccc(CCNC(=O)[C@@]2(Sc3ccc(C)cc3)CC(=O)N(Cc3cc(C(F)(F)F)cc(C(F)(F)F)c3)[C@@H]2c2ccc(CO)cc2)cc1,-0.615
4,CCOC(=O)C[C@H]1[C@H](OC(=O)c2cc3ccccc3oc2=O)[C@@H](NC(=O)C2CCCCC2)c2cc(OCCCO)ccc2N1C(=O)Cc1ccc(OC)cc1,0.126
5,CC1CC/C=C\[C@H]2OC34C=CCN(CCN5CCOCC5)C(=O)[C@H]3N(CCCCCCO)C(=O)[C@@H]4C2C(=O)O1 (some centres not stated),-0.482
6,CCOC(=O)C1=CC[C@@H](c2ccc(F)cc2)N(S(=O)(=O)c2ccc(C)cc2)[C@H]1c1ccc([N+](=O)[O-])cc1,1.56
7,COC(=O)[C@@]1(Cc2ccc(OC)cc2)[C@@H]2[C@@H](CC(=O)[C@H]2CC(=O)C(=O)N2CCCC2)CN1C(=O)c1ccccc1,2.05
8,C=CCNC(=O)[C@H]1[C@@H]2C(=O)O[C@@H](c3ccccc3)[C@@H](c3ccccc3)N2[C@@H](c2ccc(O)cc2)[C@]12C(=O)Nc1ccc(C#CC3=CCCCC3)cc12,0.887
9,COC(=O)Cn1c(C(=O)N(C)C)cc2c1C[C@H]1CN(C(=O)c3ccccc3)[C@@](Cc3ccc(OC)cc3)(C(=O)OC)[C@@H]21,0.966
10,O=C1O[C@@H](c2ccccc2)[C@@H](c2ccccc2)N2[C@@H](c3ccc(O)cc3)[C@]3(C(=O)Nc4ccc(C#CC5=CCCCC5)cc43)[C@@H](C(=O)N3CCCCCCC3)[C@H]12,1.61
11,CC(C)C[C@H]1NC(=O)[C@@]23C(=O)N[C@@H](Cc4ccccc4)C2[C@H](C)[C@@]2(C)O[C@H]2C3/C=C/C/C=C\CNC(=O)[C@@H]2CCCN2C1=O (some centres not stated),-0.0621
12,C#CCN(C/C=C/c1ccccc1)[C@H](CO[Si](C)(C)C(C)(C)C)c1ccccc1,-0.488
13,COC(=O)C1(CC(C)C)C=C2C(=C(C(C)C)C(=O)C2C)CN1 (configuration not stated),0.228
14,CC=CC(O)C1C=CC2C(=O)N(C)C(=O)C2N1NC(=O)OC(C)(C)C (configuration not stated),0.127
15,COc1cc2c(cc1O)C(C1CC1)N(Cc1ccc([N+](=O)[O-])o1)CC2 (configuration not stated),1.82
16,CC(C)C[C@H]1NC(=O)[C@@H](C)NC(=O)[C@@]23C(=O)N[C@@H](Cc4ccccc4)C2[C@H](C)[C@@]2(C)O[C@H]2C3/C=C/C/C=C\CNC1=O (some centres not stated),-0.596
17,COCCOC(=O)N1C(=O)[C@@]2(c3cc(C#Cc4ccc(OC)cc4)ccc31)[C@H](C(=O)N1CCCCCCC1)[C@H]1C(=O)O[C@H](c3ccccc3)[C@H](c3ccccc3)N1[C@@H]2c1ccccc1OCCO,2.42
18,CCCCN1CC=CC23O[C@@H]4C=CCOC(=O)[C@@H]4[C@H]2C(=O)N(C(CO)C(C)C)[C@@H]3C1=O (some centres not stated),-0.782

row,Structure (SMILES),composite z-score
1,C[C@H]1NC(=O)C([C@@H](C)OCc2ccccc2)NC(=O)[C@@]23C(=O)N[C@@H](Cc4ccccc4)C2[C@H](C)[C@@]2(C)O[C@H]2C3/C=C/C/C=C\CNC1=O (some centres not stated),-0.553
2,C=CCC(OC(C)=O)[C@@H]1[C@@H](N(Cc2cc3ccccc3o2)C(=O)c2cccc3ccccc23)c2cc(OCCCO)ccc2N1C(=O)c1ccc2ccccc2c1 (some centres not stated),-0.0758
3,NC(=O)NCC#Cc1ccc2c(c1)[C@]1(C(=O)N2)[C@H](C(=O)N2CCCCCCC2)[C@H]2C(=O)O[C@H](c3ccccc3)[C@H](c3ccccc3)N2[C@@H]1c1ccc(O)cc1,2.38
4,[N-]=[N+]=NCc1ccccc1[C@H]1OC(c2ccc(OCCCO)cc2)=N[C@@]1(Cc1ccccc1)C(=O)N1CCOCC1,1.48
5,CC(C)=CCN(C(=O)C#Cc1ccccc1)[C@H](CO)c1ccccc1,-0.557
6,CCCC=C(CCC)[C@@H](NC(=O)c1ccco1)c1ccc(C(=O)OC)cc1,1.37
7,CN(C)CCCCNC(=O)[C@H]1C[C@H]2C(=O)NCC(=O)N2[C@H]1c1cccc(OCCO)c1,0.0097
8,N#Cc1ccc(C(O)C2C=CC3C(=O)NC(=O)C3N2Nc2ccccn2)cc1 (configuration not stated),0.2
9,C=CCC(OC(C)=O)[C@@H]1[C@@H](N(Cc2ccc(-c3cccc(C(F)(F)F)c3)o2)C(=O)Cc2ccc(F)cc2)c2cc(OCCCO)ccc2N1C(=O)c1ccc2ccccc2c1 (some centres not stated),-0.681
10,COCCOC(=O)N1C(=O)[C@@]2(c3cc(C#CC4(O)CCCCCC4)ccc31)[C@H](c1ccc(OCCO)cc1)N1[C@H](c3ccccc3)[C@H](c3ccccc3)OC(=O)[C@H]1[C@@H]2C(=O)N1CCCCCCC1,2.18
11,CO[C@H]1O[C@H](CO)[C@@H](OC(=O)Nc2ccc(C(F)(F)F)cc2)[C@H](OC(=O)Nc2ccccc2-c2ccccc2)[C@@H]1OC(=O)Nc1ccccc1-c1ccccc1,2.2
12,COCCOC(=O)N1C(=O)[C@@]2(c3cc(C#CCC(C(=O)OC)C(=O)OC)ccc31)[C@H](C(N)=O)[C@H]1C(=O)O[C@H](c3ccccc3)[C@H](c3ccccc3)N1[C@@H]2c1ccc(OCCO)cc1,1.27
13,CCCCNC(=O)c1ccc(C#C[Si](C)(C)C)c(OC(C)=O)c1,-0.262
14,COCCOC(=O)N1C(=O)[C@@]2(c3cc(C#Cc4ccc(OC)cc4)ccc31)[C@H](C(=O)Nc1nc3ccccc3s1)[C@H]1C(=O)O[C@H](c3ccccc3)[C@H](c3ccccc3)N1[C@@H]2c1ccccc1OCCO,1.5
15,COC(=O)[C@@]1(Cc2ccc(F)cc2)[C@H]2c3cc(C(=O)N4CCCC4)n(CCO)c3C[C@H]2CN1C(=O)c1ccccc1,-0.07
16,CCC[C@@H]1C=C(C(=O)OCC)[C@H](c2ccccc2)N1S(=O)(=O)c1ccc(C)cc1,1.99
17,COCCOC(=O)N1C(=O)[C@@]2(c3ccccc31)[C@H](C(N)=O)[C@H]1C(=O)O[C@H](c3ccccc3)[C@H](c3ccccc3)N1[C@@H]2c1ccc(OCCO)cc1,0.68
